Hits are enriched below; roughly 7.5% of the tested compounds scored in any of these assays.
ELG1 genotox: genotoxicity induction in ELG1-luciferase HEK293T cells; HEK293T ELG1-luciferase reporter, luminescence, 16 h; Potency, µM (titrated, usually from 46 µM), without a hit: top-dose activity change, positive = activation, actives largely listed as activators; 330,000 compounds, 1.3% hits; AID 504466; further: % of control where 0% means no effect; nearly all actives have a fitted effect of over 60% in size
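Quantitative HTS format in 1536-well plates. HEK293T ELG1-luciferase reporter cells receive test compound and are incubated 16 hr at 37 °C, 5% CO2; ONE-Glo added, 30 min room temperature, then luminescence read.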
Rab9 prom act: Rab9 promoter activation. Huh7 Rab9 promoter-luciferase reporter, luminescence, 24 h. Potency, µM (top dose mostly 9.22 µM), for the others: at the top dose activation, negative = inhibition, hits mostly activators. 320,000 compounds, 2.8% hits. AID 485297; further: % of control where 0% means no effect; nearly all actives have a fitted effect of over 60% in size
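Huh7 cells stably carrying a Rab9 promoter-luciferase reporter, 1500 cells per well in OP-MEM I with 10% FBS, treated with compound 24 hours at 37C. Luciferase activity read by luminescence after 10 minutes with Amplite reagent.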
FLuc counter: inhibits or activates purified firefly luciferase, miR-21 counter-screen; Potency, µM (series often up to 57.5 µM), inactives show at the highest dose activity change, negative = inhibition, usual class: inhibitors; P08659; AID 588342; purified FLuc, Km substrates, luminescence inhibition; 360,000 compounds, 6.9% hits;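 further: plate controls were vehicle for no effect and reference inhibitor for full effect; nearly all actives have a fitted effect of over 55% in size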
Target sequence (P08659 whole entry, looked up): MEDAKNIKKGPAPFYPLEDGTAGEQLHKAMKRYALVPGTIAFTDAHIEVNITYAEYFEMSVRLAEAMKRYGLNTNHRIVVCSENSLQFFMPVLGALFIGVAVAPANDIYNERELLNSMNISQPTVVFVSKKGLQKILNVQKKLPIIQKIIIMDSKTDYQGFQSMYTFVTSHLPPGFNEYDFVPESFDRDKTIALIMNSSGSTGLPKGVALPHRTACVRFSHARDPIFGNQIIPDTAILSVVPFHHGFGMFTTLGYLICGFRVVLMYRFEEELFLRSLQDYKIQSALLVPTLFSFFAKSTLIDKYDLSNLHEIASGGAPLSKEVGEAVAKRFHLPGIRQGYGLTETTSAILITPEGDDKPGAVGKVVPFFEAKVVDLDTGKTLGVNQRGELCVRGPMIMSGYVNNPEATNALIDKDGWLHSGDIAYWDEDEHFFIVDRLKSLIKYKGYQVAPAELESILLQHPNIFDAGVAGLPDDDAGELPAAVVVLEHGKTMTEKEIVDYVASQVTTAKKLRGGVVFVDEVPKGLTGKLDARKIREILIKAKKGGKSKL
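Purified P. pyralis luciferase (10nM final) with 10uM D-luciferin and 10uM ATP (Km levels) in 50mM Tris acetate pH 7.5, 10mM Mg acetate, 0.01% Tween-20, 0.05% BSA; qHTS 6-point titration, ~60 µM downward; luminescence read.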
NPC1 prom act: NPC1 promoter activation; Huh7 NPC1 promoter luciferase reporter, 24 h; Potency, µM (doses to about 9.22 µM), inactives show at the highest dose activation, most hits filed as activators; 320,000 compounds, 2.4% hits; AID 485313; further: % of control where 0% means no effect; nearly all actives have a fitted effect of over 60% in size
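Luminescence from an NPC1 promoter-driven luciferase reporter in stably transfected Huh7 cells was measured after 24 h compound treatment at 37 °C, followed by 10 min ambient incubation with luciferase detection reagent.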
KinaseGlo FLuc: Kinase-Glo luciferase inhibition (counter-screen); Q27757; Kinase-Glo luciferase, ATP luminescence, 8 min; Potency, µM (top dose mostly 38.3 µM), for inactives: top-dose activity change, negative = inhibition, usual class: inhibitors; 200,000 compounds, 0.28% hits; further: on the % scale 0 is the no-effect control and ±100 the full control effect; nearly all actives have a fitted effect of over 60% in size
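Compound is pinned into ATP-containing buffer (10 uM ATP, imidazole pH 7.2, 7 mM MgCl2). Kinase-Glo luciferase reagent is then added. Light output is recorded following an 8-min room-temperature incubation.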
SMN2 splice up: enhancers of SMN2 splice variant expression; Potency, µM (doses to about 46.1 µM), without a hit: top-dose activity change, positive = activation, actives largely listed as activators; 210,000 compounds, 2.8% hits; AID 1458; HEK293 SMN2-luciferase splicing reporter, luminescence, 30-36 h; further: % of control where 0% means no effect; nearly all actives have a fitted effect of over 55% in size
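qHTS luciferase splicing reporter: luminescence rises when SMN2 exon 7 is included in transfected HEK293 cells. Compound exposure lasted 30-36 h at 37C, with 4.5 mM final sodium butyrate as control, followed by a ONE-Glo read.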
An asterisk follows results filed as active; ? = inconclusive; / = no result shown; [ ] = dose if it differs, or a comment. The call rests on the fitted dose curve; in most records, active means well fitted curve in the direction sought with a large enough effect; inconclusive means small, poorly fitted or top-dose-only effect, or another doubt; inactive means no such curve, though single readings can be large; an effect the other way counts as inactive or inconclusive. Potency means the concentration at half of the fitted maximal effect.

SMILES | ELG1 genotox | Rab9 prom act | FLuc counter | NPC1 prom act | KinaseGlo FLuc | SMN2 splice up
O=C(O)/C=C/C(=O)Nc1ccc(OC(F)(F)F)cc1Br | -2% | 0% | -3% | -1% | / | /
Cn1ccsc1=NC(=O)c1ccc(S(C)(=O)=O)c([N+](=O)[O-])c1 | 12% | 30% | 4.8µM* | ? | / | /
O=C(COC(=O)/C=C/c1cccc(F)c1)NC(=O)NCc1ccccc1 | 3% | / | / | / | / | /
COc1ccc(CCNC(=O)c2nn(C)cc2Cl)cc1 | ? | 19% | ? | 20% | 4% | 11µM*
CC(C)OP(=O)(OC(C)C)C1(NS(=O)(=O)c2ccc(Cl)cc2)C=C(Cl)C(=O)C(Cl)=C1 | -7% | 3% | 1% | -3% | / | /
COc1cccc(/C=N/NC(=O)NC2CCCCC2)c1O | ? | ? | 17µM* | ? | / | /
CCOC(=O)c1cnc2c(C)c(Cl)ccc2c1Nc1ccc(N2CCOCC2)cc1 | / | / | 0% | / | / | 5%
CC(C)c1ccc(NC(=O)c2cccnc2)cc1 | 21µM* | 4µM* | 17µM* | ? | 0% | ?
C(=N\Nc1nc2ccccc2s1)/c1ccccn1 | ? | -28% | 0.076µM* | -6% | / | /
COc1ccc(CCCc2nc3ccccc3[nH]2)cc1 | -4% | -3% | ? | -2% | / | /
Cc1ccc(-n2ncc3c(SCc4ccccn4)ncnc32)c(C)c1 | 0% | ? | ? | 1% | 7% | 1.8µM*
Cc1ccc(CSc2nc3cccnc3n2Cc2ccc(C(=O)NCCc3cccs3)cc2)cc1 | / | / | 0.43µM* | / | / | /
CCOC(=O)c1cc(-c2ccccc2)n(CC(=O)Nc2ccc(OC)cc2OC)c1C | / | / | 0% | / | / | /
Nc1ccc(-c2nnc(-c3ccc(N)cc3)o2)cc1 | 16µM* | 3.5µM* | 3.4µM* | 3.5µM* | / | /
O=C(COC(=O)c1ccccc1)NC1CCCC1 | 9% | -8%[1.84 µM] | 17µM* | -3% | / | /
O=C(CN1C(=O)CC(c2ccco2)Sc2ccccc21)NC1CCCCC1 (stereo not given) | -1% | 0% | -13% | 1% | / | /
COc1ccc(-c2nc(=S)[nH][nH]2)cc1 | 8% | 10% | 0% | 0% | 0% | 8%
COc1cc2nc(NC(=O)c3ccc(S(=O)(=O)N4CCOCC4)cc3)sc2cc1OC | / | / | -14% | / | / | /
COc1ccccc1CNc1ncnc2onc(-c3ccc(F)cc3)c12 | / | / | -14% | / | / | /
Cc1cc(C(=O)CSc2nc3ccccc3c(=O)[nH]2)c(C)n1CC1CCCO1 (stereo not given) | 14% | ? | 13µM* | 16% | -2% | -53%
COc1ccc(NC(=O)c2oc3ccccc3c2NC(=O)C23CC4CC(CC(C4)C2)C3)c(OC)c1 | / | / | -3% | / | / | -3%
COc1cc2nc(SCc3ccc(Cl)cc3)n3nc(CCn4nc(C)cc4C)nc3c2cc1OC | / | / | 1% | / | / | 7%
COCCCNC(=O)CC1C(=O)N(Cc2ccccc2)C(C)c2nc3ccccc3n21 (stereo not given) | 1% | -7% | 6% | -2% | 0% | -9%
COc1ccc(NCc2ccc(OC)c(OC)c2)cc1 | 8% | 14% | ? | 3% | -1% | -11%
O=C(CCl)Nc1c(C(=O)Nc2ccc3c(c2)OCCO3)oc2ccccc12 | ? | 4µM* | ? | 4µM* | / | /
SMILES | ELG1 genotox | Rab9 prom act | FLuc counter | NPC1 prom act | KinaseGlo FLuc | SMN2 splice up
COc1ccc(NC(=O)CSc2nc(O)c(C/C=C/c3ccccc3)c(=O)[nH]2)cc1 | / | / | 5.4µM* | / | / | -3%
COCCn1c(=S)[nH]c2sc3c(c2c1=O)CCC(C)C3 (stereo not given) | -7% | 3% | 17µM* | -1% | / | /
COCC(=O)Nc1c(C(=O)Nc2ccc3c(c2)OCO3)oc2ccccc12 | ? | 3.2µM* | -6% | 3.5µM* | / | /
O=C(O)c1ccc(Nc2nc(-c3cccnc3)cs2)cc1O | 3% | 4% | 12µM* | 4% | / | /
Nc1ccc(O)c2c(=O)cc(-c3ccccc3Cl)oc12 | ? | 2.8µM* | 2.7µM* | 2.8µM* | -3%[39.9 µM] | 11µM*
O=C(N/N=C/c1ccc([N+](=O)[O-])o1)c1cc(-c2ccncc2)nc2ccccc12 | -6% | -17% | ? | -18% | -11% | -22%
Cc1ccc(-c2nn(-c3ccccc3)cc2C2CC(c3cccs3)=NN2C(=O)CCC(=O)O)cc1 (stereo not given) | 4% | -1% | 0% | 0% | 1% | -14%
Cc1cc(C(=O)NCCc2ccccc2)ccc1[N+](=O)[O-] | ? | 4µM* | 13µM* | 2.2µM* | 4% | 11µM*
Fc1cccc(Cl)c1-c1nnc2ccc3ccccc3n12 | 5% | -8% | 19µM* | -8% | -3% | -51%
CCN(CC)S(=O)(=O)c1ccc2c(c1)N(CC(=O)N1CCN(c3cccc(Cl)c3)CC1)C(=O)CO2 | / | / | 0% | / | / | /
CC(C)c1ccc(NC(=O)N2CCc3ccccc3C2)cc1 | ? | 4µM* | 11µM* | ? | 1% | 13µM*
CN1c2ccsc2/C(=N/Nc2ccc(F)cc2)CS1(=O)=O | ? | ? | 19µM* | ? | 1% | ?
Cc1cc(=O)[nH]c(SCC(=O)N(CCC#N)c2ccccc2)c1C#N | 2% | 12% | -19% | -7% | 0% | 14%
CCCCN(CC)CCCNC(=O)c1ccc(CS(=O)(=O)c2ccccc2C)o1 | 0% | -6% | 2% | -4% | / | /
Cc1cccc(-c2cc(C(=O)N3CCCc4ccccc43)c3ccccc3n2)c1 | 1% | 2% | 12µM* | 0% | / | /
Cc1csc(NC(=O)Cc2c(F)cccc2Cl)n1 | ? | 3.2µM* | ? | 3.5µM* | / | /
Cc1ccc2nc(NC(=O)CSc3nccn3Cc3ccc(Cl)cc3)sc2c1 | / | / | -5% | / | / | /
COc1ccc(-c2cnnc(N/N=C/c3ccc(OC)c(OC)c3)n2)cc1 | -2% | 0% | 2.7µM* | 6% | -19% | /
O=C(COc1ccc2c(c1)OCO2)Nc1cccc(F)c1 | 13µM* | -1% | 9.5µM* | 14% | / | /
CCOC(=O)C1CCCN(S(=O)(=O)c2cc3c4c(c2)CCC(=O)N4CCC3)C1 (stereo not given) | -3% | -9% | -1% | 0% | / | /
CC(=O)N1CCCC(C(=O)c2ccc(Oc3ccccc3)cc2)C1 (stereo not given) | 1% | 0% | ? | 0% | -1% | /
Oc1ccc(Br)cc1/C=N/Nc1ncc(-c2ccccc2)cn1 | 1% | -1% | -4% | -16% | 5% | -85%
COc1ccc(-c2noc(CSc3nnc(-c4ccccc4)n3C)n2)cc1 | 5% | 3% | 21µM* | 2% | -3% | -5%
Cc1cc(C(=O)CSc2nnnn2-c2ccc(O)cc2)c(C)n1C | 1% | 10% | ? | 21% | 1% | 19%
